We go through nine molecules from PubChem BioAssay (EPA / NIEHS).

Records with an inconclusive call do not appear. Calls of active or inactive are those of the source. Rule for the calls, unless noted: active = hit-call score of the fitted dose curve at least 0.9, where 1 is the maximum; inconclusive = response in the unintended direction; inactive = score below 0.9.

Read-out in test [1]: xenobiotic metabolism (CYP1A1), CYP1A1 (gene 1543)
Nature of the test: CLD_CYP1A1_24hr: CellzDirect (CLD) Gene Expression Assay for xenobiotic metabolism (CYP1A1) at 24 hours (AID 2283673). An outline of the steps: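 Primary human hepatocytes dosed daily with fresh solutions in 0.2% DMSO vehicle. mRNA measured at 24 h by quantitative nuclease protection assay with chemiluminescence; gain-of-signal fit versus DMSO, with morphology-based cytotoxicity flags.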

Read-out in test [2]: ABC Transporter (ABCB11), ABCB11 (gene 8647)
The experiment in a line: CLD_ABCB11_24hr: CellzDirect (CLD) Gene Expression Assay for ABC Transporter (ABCB11) at 24 hours (AID 2283674; active = hit-call score of the fitted dose curve at least 0.9, where 1 is the maximum; inactive = score below 0.9). Put shortly: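 Primary human hepatocytes were dosed daily for two days, with 0.2% DMSO vehicle. ABCB11 mRNA induction was measured at 24 hours by quantitative nuclease protection assay with chemiluminescence. Gain of signal was fitted relative to DMSO.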

Read-out in test [3]: ABC Transporter (ABCB11), ABCB11 (gene 8647)
The experiment in a line: CLD_ABCB11_6hr: CellzDirect (CLD) Gene Expression Assay for ABC Transporter (ABCB11) at 6 hours (AID 2283675).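 Note: hits raise ABCB11 mRNA level so AC50 marks induction.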 An outline of the steps:
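Human primary hepatocytes (two donor preparations) given fresh chemical daily at multiple concentrations, vehicle 0.2% DMSO. ABCB11 mRNA induction measured 6 h after dosing by qNPA chemiluminescence versus DMSO; cytotoxicity annotated from morphology.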

Read-out in test [4]: Cytochrome P450 2B6 (Homo sapiens) (UniProt P20813)
Nature of the test: CLD_CYP2B6_6hr: CellzDirect (CLD) Gene Expression Assay for xenobiotic metabolism (CYP2B6) at 6 hours (AID 2283677).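 Note: actives raise CYP2B6 transcript above DMSO baseline so AC50 marks an inducer.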 Put shortly:
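Primary human hepatocytes dosed with chemicals at multiple concentrations, vehicle 0.2% DMSO; CYP2B6 mRNA induction measured 6 h after dosing by quantitative nuclease protection assay with chemiluminescence, gain of signal fitted relative to DMSO.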

The nature of test [5]: CCTE_Padilla_ZF_144hpf_TERATOSCORE: (Legacy) CCTE's 144 Hour Post-fertilization zebrafish Assay Teratoscore, Padilla Lab (AID 2283679; active = hit-call score of the fitted dose curve at least 0.9, where 1 is the maximum; inactive = score below 0.9;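 for AC50: zebrafish embryos with chorions exposed by immersion from 6-8 hpf to 5 dpf with daily renewal; teratogenicity score from eye scoring of death hatching and malformations at 144 hpf; higher score means more developmental defects relative to DMSO baseline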). An outline of the steps: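 Larvae scored by eye at 144 hpf for death, hatching and malformations after a day in clean Hanks'. Before that, daily-renewed exposure at 80 uM (0.4% DMSO, 26C) from roughly 6-8 hpf through 5 dpf, 4 embryos per chemical.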

Read-out in test [6]: Cytochrome P450 3A4 (Homo sapiens) (UniProt P08684)
Nature of the test: CLD_CYP3A4_6hr: CellzDirect (CLD) Gene Expression Assay for xenobiotic metabolism (CYP3A4) at 6 hours (AID 2283680). An outline of the steps:
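Primary human hepatocytes (two donor preparations) dosed; CYP3A4 mRNA harvested at 6 h and quantified by qNPA chemiluminescence. Gain of signal fitted against 0.2% DMSO vehicle; cytotoxicity flagged by phase-contrast morphology.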

Read-out in test [7]: Glyceraldehyde-3-phosphate dehydrogenase (Homo sapiens) (UniProt P04406)
Nature of the test: CLD_GAPDH_6hr: CellzDirect (CLD) Gene Expression Assay for Baseline Control (Glyceraldehyde 3-phosphate dehydrogenase) at 6 hours (AID 2283681).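 Note: active means increased signal relative to DMSO vehicle.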 An outline of the steps:
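Primary human hepatocytes from two donor preparations, dosed at multiple concentrations with 0.2% DMSO vehicle; GAPDH mRNA measured 6 h after dosing by chemiluminescent quantitative nuclease protection assay (qNPA) on denatured lysates. Serves as background control; cytotoxicity annotated by morphology.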

Read-out in test [8]: Broad substrate specificity ATP-binding cassette transporter ABCG2 (Homo sapiens) (UniProt Q9UNQ0)
The experiment in a line: CLD_ABCG2_24hr: CellzDirect (CLD) Gene Expression Assay for ABC Transporter (ABCG2) at 24 hours (AID 2283685).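 For AC50: AC50 is for induction meaning signal gain over DMSO vehicle.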 An outline of the steps:
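Primary human hepatocytes were dosed daily with ToxCast chemicals at multiple concentrations (vehicle 0.2% DMSO). ABCG2 mRNA was measured at 24 h by qNPA chemiluminescence; induction was scored as gain of signal versus DMSO.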

Read-out in test [9]: Cytochrome P450 2C19 (Homo sapiens) (UniProt P33261)
The experiment in a line: CLD_CYP2C19_24hr: CellzDirect (CLD) Gene Expression Assay for xenobiotic metabolism (CYP2C19) at 24 hours (AID 2283687).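 Note: activity means mRNA induction above DMSO vehicle baseline.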 An outline of the steps: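 Primary human hepatocytes (two donor preparations) dosed daily with fresh test chemical in 0.2% DMSO vehicle; CYP2C19 mRNA induction measured at 24 h by quantitative nuclease protection assay with chemiluminescence, fitted for gain of signal versus DMSO.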

Read-out in test [10]: Cytochrome P450 3A4 (Homo sapiens) (UniProt P08684)
Nature of the test: CLD_CYP3A4_24hr: CellzDirect (CLD) Gene Expression Assay for xenobiotic metabolism (CYP3A4) at 24 hours (AID 2283689). Put shortly: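 Primary human hepatocytes from two donors dosed daily with fresh compound for two days, 0.2% DMSO vehicle. CYP3A4 mRNA at 24 hr by qNPA chemiluminescence; gain-of-signal fit versus DMSO, cytotoxicity flagged by morphology.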

Test [11] is described as follows: CLD_ACTIN_6hr: CellzDirect (CLD) Gene Expression Assay for Baseline Control (Actin) at 6 hours (AID 2283676).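 Note: active means increased actin mRNA relative to DMSO vehicle.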 Put shortly: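 Primary human hepatocytes dosed with fresh chemical solutions (vehicle 0.2% DMSO), harvested at 6 h. Actin mRNA quantified by quantitative nuclease protection assay with chemiluminescent read-out, as background control relative to DMSO.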

Read-out in test [12]: Cytochrome P450 2C19 (Homo sapiens) (UniProt P33261)
Nature of the test: CLD_CYP2C19_6hr: CellzDirect (CLD) Gene Expression Assay for xenobiotic metabolism (CYP2C19) at 6 hours (AID 2283678). Put shortly:
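Primary human hepatocytes from two donor preparations were dosed daily, with 0.2% DMSO as vehicle, and harvested 6 h after dosing. CYP2C19 mRNA induction was measured by qNPA chemiluminescence and fitted as gain of signal against DMSO.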

Read-out in test [13]: xenobiotic metabolism (CYP1A2), CYP1A2 (gene 1544)
Nature of the test: CLD_CYP1A2_24hr: CellzDirect (CLD) Gene Expression Assay for xenobiotic metabolism (CYP1A2) at 24 hours (AID 2283683). An outline of the steps: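 Primary human hepatocytes from two donor preparations dosed daily with multiple concentrations of chemical, 0.2% DMSO vehicle. CYP1A2 mRNA at 24 h quantified by qNPA chemiluminescence; gain of signal analyzed relative to DMSO. Cytotoxicity flagged by phase-contrast morphology.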

Read-out in test [14]: glucuronosyltransferase (UGT1A1), UGT1A1 (gene 54658)
The experiment in a line: CLD_UGT1A1_6hr: CellzDirect (CLD) Gene Expression Assay for glucuronosyltransferase (UGT1A1) at 6 hours (AID 2283672). An outline of the steps: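 Primary human hepatocytes from two donor preparations, dosed with fresh solutions in 0.2% DMSO, harvested at 6 h. UGT1A1 mRNA measured by qNPA chemiluminescence; induction fitted upward versus DMSO.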

Read-out in test [15]: Cytochrome P450 2B6 (Homo sapiens) (UniProt P20813)
The experiment in a line: CLD_CYP2B6_24hr: CellzDirect (CLD) Gene Expression Assay for xenobiotic metabolism (CYP2B6) at 24 hours (AID 2283686). An outline of the steps:
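Primary human hepatocytes dosed daily for two days with fresh solutions, harvested at 24 hours; mRNA induction quantified by qNPA chemiluminescence, gain of signal vs 0.2% DMSO vehicle. Cytotoxicity annotated from phase-contrast morphology.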

Read-out in test [16]: ABC Transporter (ABCB1), ABCB1 (gene 5243)
The experiment in a line: CLD_ABCB1_24hr: CellzDirect (CLD) Gene Expression Assay for ABC Transporter (ABCB1) at 24 hours (AID 2283684). An outline of the steps: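 Primary human hepatocytes, two donor preparations, dosed daily with fresh solutions; vehicle 0.2% DMSO; harvested at 24 h. ABCB1 mRNA measured by quantitative nuclease protection assay (chemiluminescence); morphology-based cytotoxicity annotated.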

Read-out in test [17]: Cytochrome P450 (CYP24A1_1), CYP24A1 (gene 1591)
Nature of the test: LTEA_HepaRG_CYP24A1_1: Life Technologies and Expression Analysis (LTEA) Assay for Cytochrome P450 (CYP24A1_1) using HepaRG (AID 2283671; active = hit-call score of the fitted dose curve at least 0.9, where 1 is the maximum; inactive = score below 0.9). As to conditions: mRNA level, 48 h; actives raise or lower the signal. An outline of the steps:
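HepaRG, 48 h exposure, 8-pt half-log series from 100 uM in 0.5% DMSO, duplicates. Readout: TaqMan qRT-PCR of CYP24A1 mRNA, housekeeping-normalized (ACTB/GAPDH/POLR2A). Bidirectional curve fit vs DMSO baseline.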

Chain of Broad substrate specificity ATP-binding cassette transporter ABCG2 (Homo sapiens) (Q9UNQ0 whole entry, looked up): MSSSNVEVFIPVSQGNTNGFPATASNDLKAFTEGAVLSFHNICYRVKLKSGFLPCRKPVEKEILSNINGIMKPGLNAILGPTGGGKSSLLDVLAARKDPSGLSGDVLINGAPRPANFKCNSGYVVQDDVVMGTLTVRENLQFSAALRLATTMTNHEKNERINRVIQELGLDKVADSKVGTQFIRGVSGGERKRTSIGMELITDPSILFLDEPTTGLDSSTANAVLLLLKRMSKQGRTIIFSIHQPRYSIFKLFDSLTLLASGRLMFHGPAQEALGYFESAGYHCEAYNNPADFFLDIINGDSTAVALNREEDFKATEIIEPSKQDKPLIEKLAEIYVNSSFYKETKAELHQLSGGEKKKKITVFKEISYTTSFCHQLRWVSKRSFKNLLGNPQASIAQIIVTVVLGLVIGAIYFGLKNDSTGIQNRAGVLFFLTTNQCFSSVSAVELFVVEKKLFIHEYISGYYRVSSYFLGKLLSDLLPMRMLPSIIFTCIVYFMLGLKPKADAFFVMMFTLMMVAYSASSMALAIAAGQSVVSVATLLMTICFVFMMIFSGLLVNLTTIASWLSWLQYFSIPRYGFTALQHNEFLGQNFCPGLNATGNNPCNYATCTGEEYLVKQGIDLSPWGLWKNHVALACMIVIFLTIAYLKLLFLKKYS
Chain of Cytochrome P450 3A4 (Homo sapiens) (P08684 whole entry, looked up): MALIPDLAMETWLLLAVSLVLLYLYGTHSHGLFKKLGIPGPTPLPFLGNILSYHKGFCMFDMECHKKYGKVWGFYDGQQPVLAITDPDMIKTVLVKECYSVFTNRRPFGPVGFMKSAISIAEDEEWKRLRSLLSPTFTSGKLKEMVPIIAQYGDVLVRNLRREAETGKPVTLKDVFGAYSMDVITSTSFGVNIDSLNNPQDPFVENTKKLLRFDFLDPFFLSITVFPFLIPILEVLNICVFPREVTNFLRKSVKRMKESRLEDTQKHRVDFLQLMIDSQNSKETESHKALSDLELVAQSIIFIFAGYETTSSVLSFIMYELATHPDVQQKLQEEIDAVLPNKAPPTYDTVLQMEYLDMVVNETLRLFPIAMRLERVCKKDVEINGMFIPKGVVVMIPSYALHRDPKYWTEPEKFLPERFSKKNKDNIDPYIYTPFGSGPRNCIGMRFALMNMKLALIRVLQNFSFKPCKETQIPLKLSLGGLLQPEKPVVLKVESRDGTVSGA
Chain of Cytochrome P450 2C19 (Homo sapiens) (P33261 whole entry, looked up): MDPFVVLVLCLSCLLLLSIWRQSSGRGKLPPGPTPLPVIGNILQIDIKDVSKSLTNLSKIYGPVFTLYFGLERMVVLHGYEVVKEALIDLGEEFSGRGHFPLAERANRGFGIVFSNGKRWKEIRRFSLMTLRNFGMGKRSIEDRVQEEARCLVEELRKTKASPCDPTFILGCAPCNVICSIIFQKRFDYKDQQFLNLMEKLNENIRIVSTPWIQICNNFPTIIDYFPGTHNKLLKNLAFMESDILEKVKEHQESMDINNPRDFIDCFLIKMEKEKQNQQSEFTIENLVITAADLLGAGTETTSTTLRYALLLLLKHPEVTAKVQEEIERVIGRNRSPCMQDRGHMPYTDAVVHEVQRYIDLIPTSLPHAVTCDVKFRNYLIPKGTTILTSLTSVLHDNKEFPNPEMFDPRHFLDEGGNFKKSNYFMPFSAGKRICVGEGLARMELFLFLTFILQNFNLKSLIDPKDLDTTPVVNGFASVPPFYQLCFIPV
Chain of Glyceraldehyde-3-phosphate dehydrogenase (Homo sapiens) (P04406 whole entry, looked up): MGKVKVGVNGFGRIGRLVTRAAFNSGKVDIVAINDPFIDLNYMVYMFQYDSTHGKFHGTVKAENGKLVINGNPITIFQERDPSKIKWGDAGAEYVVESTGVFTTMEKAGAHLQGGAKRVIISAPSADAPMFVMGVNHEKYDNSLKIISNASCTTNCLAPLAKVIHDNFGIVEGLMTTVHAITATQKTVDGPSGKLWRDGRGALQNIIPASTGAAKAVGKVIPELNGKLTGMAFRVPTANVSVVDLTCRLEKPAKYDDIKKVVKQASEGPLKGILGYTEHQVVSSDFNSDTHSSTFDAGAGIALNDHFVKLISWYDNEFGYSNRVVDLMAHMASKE

The term AC50 denotes the concentration giving half of the maximal activity seen. As to `CCCSP(=O)(OCC)SCCC`, the results for the AC50 in [1] and in test [4] were 2.42 µM (active) and 0.374 µM (active), respectively. Moreover, the molecule was called inactive in test [2], in test [3], in [5], in [6], in test [7] and in [8]. For the same molecule, the molecule was called inactive in test [9] and in test [10].
For `CCOP(=O)(SC(C)CC)N1CCSC1=O` (stereo unspecified), the molecule was called inactive in [2], in [3], in test [11], in test [12], in test [5] and in test [7]. Further, the result in [13], in test [8] and in test [9] was inactive. The AC50 in test [4] was 3.89 µM (active); in [10], 13.4 µM (active).
For `CCCOc1nn(C(=O)NS(=O)(=O)c2ccccc2C(=O)OC)c(=O)n1C`, the outcome in [14], in test [2], in [11], in test [4], in test [12] and in test [5] was inactive. For the same molecule, in test [7], the call was inactive. Moreover, in test [10], the AC50 was 9.43 µM (active).
With `C=C(C)[C@H]1Cc2c(ccc3c2O[C@@H]2COc4cc(OC)c(OC)cc4[C@@H]2C3=O)O1`, the result in test [14], in test [2], in [3], in test [11], in test [7] and in [9] was inactive. In addition, the AC50 was 0.000155 µM (active) in test [5] and 6.65 µM (active) in test [8].
In the case of `CCCCSP(=O)(SCCCC)SCCCC`, the molecule was classed as inactive in test [3], in test [11], in test [7], in [8] and in test [9]. In addition, the AC50 in test [4] is 1.9 µM (active); in test [5], 0.205 µM (active).
For the molecule `Cc1cc(C2CC2)nc(Nc2ccccc2)n1`, in test [11], the result was inactive. Besides, the AC50 in test [4] was 1.58 µM (active); in test [5], 15.3 µM (active); in test [15], 3.97 µM (active).
As to `CCOP(=S)(OCC)OC(Cl)C(Cl)(Cl)Cl` (stereo unspecified), the molecule was classed as inactive in test [14], in test [2], in test [3], in [11], in [7] and in test [16]. In addition, the outcome in test [8] and in test [9] was inactive. Also, the AC50 in test [1] was 4.46 µM (active); in test [4], 0.833 µM (active); in [5], 4.82 µM (active); in test [10] it was 6.19 µM (active).
Consider `CC(C)[C@H](C(=O)O[C@H](C#N)c1cccc(Oc2ccccc2)c1)c1ccc(Cl)cc1`, for which the molecule was classed as inactive in test [3], in test [11], in [7], in [13], in test [16] and in [9]. The AC50 is 3.42 µM (active) in test [4] and 0.166 µM (active) in test [5].
For `CCc1cccc(CC)c1N(COC)C(=O)CCl`, the molecule was classed as inactive in [17], in test [2], in [3], in test [7], in test [13] and in test [8]. In addition, the half-maximal activity concentration (AC50) in test [4] is 2.58 µM (active); in test [5] it was 35.4 µM (active).
